From the supplement of paper PMC6279402
Where a name gives a salt, the structure may show the parent alone. ± gives the standard deviation of the averaged measurements.

Tested on: A549
Assay: relative viability (normalised to negative control = 1, bortezomib = 0) (fraction); higher = less cytotoxic
Settings: inflammatory serum-free RHB-A with cytokines + LPS, 5 d + 24 h CellTiter-Blue
[1] = compound 30 nM, GSK126 pretreatment: 5 uM GSK126
[2] = compound 30 nM, GSK126 pretreatment: none (vehicle)
[3] = compound 300 nM, GSK126 pretreatment: 5 uM GSK126
[4] = compound 300 nM, GSK126 pretreatment: none (vehicle)

Q: Which relative viability [1] does the source give for `O=C1NC(=O)/C(=C/c2ccc3nccc(-c4ccncc4)c3c2)S1` here?
A: 0.83 ± 0.1

Q: What about the relative viability [2] of the same compound?
A: 0.85 ± 0.088

Q: And the relative viability [3]?
A: 0.747 ± 0.067

Q: What about the relative viability [4] of the same compound?
A: 0.72 ± 0.029

Q: What does the source list for `CC(C)Cn1cnc2c(N)nc3ccccc3c21` [Imiquimod]?
A: relative viability [1]: 0.8017 ± 0.004; relative viability [2]: 0.794 ± 0.058; relative viability [3]: 0.863 ± 0.059; relative viability [4]: 0.911 ± 0.019

Q: Which relative viability [1] does the source give for `O=C(NOCC(O)CO)c1cc(Br)c(F)c(F)c1Nc1ccc(I)cc1F` (configuration not stated) here?
A: 0.407 ± 0.025

Q: And the relative viability [2]?
A: 0.492 ± 0.087

Q: And the relative viability [3]?
A: 0.193 ± 0.019

Q: What about the relative viability [4] of the same compound?
A: 0.276 ± 0.0045

Q: Which results are given for `COc1cc2c(N3CCN(C(=O)Nc4ccc(OC(C)C)cc4)CC3)ncnc2cc1OCCCN1CCCCC1` [Tandutinib (MLN518)]?
A: relative viability [1]: 0.74 ± 0.03; relative viability [2]: 0.735 ± 0.071; relative viability [3]: 0.829 ± 0.075; relative viability [4]: 0.862 ± 0.1

Q: Which results are given for `NC(=O)NO` [Hydroxyurea]?
A: relative viability [1]: 0.998 ± 0.13; relative viability [2]: 1.05 ± 0.1; relative viability [3]: 1.09 ± 0.071; relative viability [4]: 1.06 ± 0.05

Q: Which relative viability [1] does the source give for `CCC1=C[C@@H]2CN(C1)Cc1c([nH]c3ccccc13)[C@@](C(=O)OC)(c1cc3c(cc1OC)N(C)[C@H]1[C@@](O)(C(=O)OC)[C@H](OC(C)=O)[C@]4(CC)C=CCN5CC[C@]31[C@@H]54)C2` [Vinorelbine tartrate] here?
A: 0.403 ± 0.049

Q: And the relative viability [2]?
A: 0.444 ± 0.021

Q: What about the relative viability [3] of the same compound?
A: 0.376 ± 0.056

Q: And the relative viability [4]?
A: 0.307 ± 0.025

Q: What does the source list for `CC(C)(C)Cn1c(N)nc2ccc(-c3[nH]c(C(C)(C)C)nc3-c3ccc(F)cc3)nc21`?
A: relative viability [1]: 1.11 ± 0.14; relative viability [2]: 0.933 ± 0.21; relative viability [3]: 1.25 ± 0.16; relative viability [4]: 1.15 ± 0.18

Q: `CN1CC[C@H](c2c(O)cc(O)c3c(=O)cc(-c4ccccc4Cl)oc23)[C@H](O)C1` [Flavopiridol hydrochloride] was tested. Which relative viability [1] did it give?
A: 0.774 ± 0.011

Q: And the relative viability [2]?
A: 0.785 ± 0.025

Q: And the relative viability [3]?
A: 0.00358 ± 0.0037

Q: And the relative viability [4]?
A: 0.00865 ± 0.0022

Q: With `CO[C@H]1C[C@@H]2CC[C@@H](C)[C@@](O)(O2)C(=O)C(=O)N2CCCC[C@H]2C(=O)O[C@H]([C@H](C)C[C@@H]2CC[C@@H](OCCO)[C@H](OC)C2)CC(=O)[C@H](C)/C=C(\C)[C@@H](O)[C@@H](OC)C(=O)[C@H](C)C[C@H](C)/C=C/C=C/C=C/1C` [Everolimus; Everolimus(RAD001)] as the compound, how does the relative viability [1] read?
A: 0.647 ± 0.072

Q: And the relative viability [2]?
A: 0.615 ± 0.033

Q: What about the relative viability [3] of the same compound?
A: 0.562 ± 0.068

Q: What about the relative viability [4] of the same compound?
A: 0.582 ± 0.063

Q: Which relative viability [1] does the source give for `Oc1ncnc2[nH]ncc12` [Allopurinol] here?
A: 0.988 ± 0.076

Q: What about the relative viability [2] of the same compound?
A: 0.996 ± 0.03

Q: What about the relative viability [3] of the same compound?
A: 0.952 ± 0.11

Q: What about the relative viability [4] of the same compound?
A: 0.974 ± 0.066

Q: Which results are given for `COc1ccc2c3n(c(=NC(=O)c4cccnc4)nc2c1OC)CCN3`?
A: relative viability [1]: 0.7 ± 0.049; relative viability [2]: 0.75 ± 0.044; relative viability [3]: 0.578 ± 0.14; relative viability [4]: 0.735 ± 0.031

Q: `O=C(O)C1(C(=O)O)CCC1.[NH2-].[NH2-].[Pt+2]` [Carboplatin] was tested. Which relative viability [1] did it give?
A: 0.75 ± 0.042

Q: And the relative viability [2]?
A: 0.748 ± 0.059

Q: What about the relative viability [3] of the same compound?
A: 0.742 ± 0.048

Q: And the relative viability [4]?
A: 0.812 ± 0.0056

Q: How did the relative viability [1] turn out when `CS(=O)(=O)CCNCc1ccc(-c2ccc3ncnc(Nc4ccc(OCc5cccc(F)c5)c(Cl)c4)c3c2)o1` [Lapatinib ditosylate; Lapatinib; Lapatinib Ditosylate] was run?
A: 0.811 ± 0.091

Q: What about the relative viability [2] of the same compound?
A: 0.826 ± 0.083

Q: And the relative viability [3]?
A: 0.594 ± 0.11

Q: What about the relative viability [4] of the same compound?
A: 0.562 ± 0.057

Q: What does the source list for `COc1cc2nccc(Oc3ccc(NC(=O)Nc4cc(C)on4)c(Cl)c3)c2cc1OC` [AV-951(Tivozanib)]?
A: relative viability [1]: 0.919 ± 0.12; relative viability [2]: 0.927 ± 0.12; relative viability [3]: 1.1 ± 0.11; relative viability [4]: 1.18 ± 0.18

Q: With `COc1c2occc2cc2ccc(=O)oc12` [Methoxsalen] as the compound, how does the relative viability [1] read?
A: 0.902 ± 0.065

Q: What about the relative viability [2] of the same compound?
A: 0.883 ± 0.11

Q: And the relative viability [3]?
A: 0.881 ± 0.026

Q: And the relative viability [4]?
A: 0.906 ± 0.057

Q: With `CN1CC[C@H](c2c(O)cc(O)c3c(=O)cc(-c4ccccc4Cl)oc23)[C@H](O)C1` [Flavopiridol (Alvocidib)] as the compound, how does the relative viability [1] read?
A: 0.777 ± 0.11

Q: And the relative viability [2]?
A: 0.771 ± 0.15

Q: What about the relative viability [3] of the same compound?
A: 0.0118 ± 0.0013

Q: What about the relative viability [4] of the same compound?
A: 0.0301 ± 0.0094

Q: How did the relative viability [1] turn out when `CN(c1ncccc1CNc1nc(Nc2ccc3c(c2)CC(=O)N3)ncc1C(F)(F)F)S(C)(=O)=O` was run?
A: 0.902 ± 0.22

Q: And the relative viability [2]?
A: 0.907 ± 0.16

Q: What about the relative viability [3] of the same compound?
A: 0.907 ± 0.12

Q: And the relative viability [4]?
A: 0.891 ± 0.13

Q: Which relative viability [1] does the source give for `COc1ccc(-c2ccc3c(N4CCOC[C@@H]4C)nc(N4CCOC[C@@H]4C)nc3n2)cc1CO` here?
A: 0.392 ± 0.011

Q: What about the relative viability [2] of the same compound?
A: 0.396 ± 0.016

Q: What about the relative viability [3] of the same compound?
A: 0.191 ± 0.054

Q: What about the relative viability [4] of the same compound?
A: 0.197 ± 0.015

Q: Which relative viability [1] does the source give for `Cc1ccc(S(=O)(=O)Nc2nc3ccccc3nc2Nc2ccc3nsnc3c2)cc1` here?
A: 0.8 ± 0.092

Q: What about the relative viability [2] of the same compound?
A: 0.774 ± 0.06

Q: And the relative viability [3]?
A: 0.748 ± 0.14

Q: What about the relative viability [4] of the same compound?
A: 0.842 ± 0.06

Q: `Cc1ccc(NC(=O)c2ccc(CN3CCN(C)CC3)cc2)cc1Nc1nc(-c2cccnc2)cs1` [Masitinib(AB1010)] was tested. Which relative viability [1] did it give?
A: 0.802 ± 0.1

Q: What about the relative viability [2] of the same compound?
A: 0.761 ± 0.1

Q: What about the relative viability [3] of the same compound?
A: 0.841 ± 0.11

Q: And the relative viability [4]?
A: 0.979 ± 0.091

Q: With `O=C(Nc1c[nH]nc1-c1nc2ccc(CN3CCOCC3)cc2[nH]1)NC1CC1` as the compound, how does the relative viability [1] read?
A: 0.71 ± 0.039

Q: And the relative viability [2]?
A: 0.663 ± 0.021

Q: And the relative viability [3]?
A: 0.336 ± 0.034

Q: And the relative viability [4]?
A: 0.279 ± 0.077

Q: What does the source list for `C#Cc1cccc(Nc2ncnc3cc(OCCOC)c(OCCO)cc23)c1` [OSI-420 (Desmethyl Erlotinib)]?
A: relative viability [1]: 0.944 ± 0.086; relative viability [2]: 0.91 ± 0.05; relative viability [3]: 0.477 ± 0.047; relative viability [4]: 0.505 ± 0.019

Q: How did the relative viability [1] turn out when `CO[C@H]1C[C@@H]2CC[C@@H](C)[C@@](O)(O2)C(=O)C(=O)N2CCCC[C@H]2C(=O)O[C@H]([C@H](C)C[C@@H]2CC[C@@H](O)[C@H](OC)C2)CC(=O)[C@H](C)/C=C(\C)[C@@H](O)[C@@H](OC)C(=O)[C@H](C)C[C@H](C)/C=C/C=C/C=C/1C` [Sirolimus; RAPAMYCIN; Rapamycin(Sirolimus); Rapamycin] was run?
A: 0.576 ± 0.08

Q: What about the relative viability [2] of the same compound?
A: 0.588 ± 0.064

Q: What about the relative viability [3] of the same compound?
A: 0.552 ± 0.066

Q: What about the relative viability [4] of the same compound?
A: 0.558 ± 0.07
